Screens (PubChem)
Most compounds without a hit are left out; they make up all but 19% or so of the library.
HT1080 IDH1KD tx – kills HT-1080 cells with IDH1 knockdown | HT-1080 IDH1 knockdown viability, ATP luminescence, 48 h | Potency, µM (series often up to 46.1 µM), without a hit: at the top dose activity, negative = toxicity, hits mostly cytotoxic | 360,000 compounds, 2% hits;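 further: 0% = DMSO wells and -100% = cell-free medium wells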
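Assay cells: HT-1080 with IDH1 knockdown, 750 per well, RPMI/5% FBS. Exposure: 48 h at 37 °C following 2 h pre-incubation. Read: CellTiter-Glo luminescence; fitted concentration-response, curve class assigned.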
DT40 TDP1 CPT – DT40-hTDP1 cell growth loss with CPT | chicken DT40 Tdp1-/-;hTDP1 cells + 20 nM CPT, ATP luminescence, 48 h | Potency, µM (series often up to 46.2 µM), inactives show at the top dose activity change, negative = growth inhibition, actives largely listed as inhibitors | 420,000 compounds, 12% hits | AID 686979; further: nearly all actives have a fitted effect of over 55% in size
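Cell growth measured by CellTiter-Glo luminescence after a minimum 48 h, 37 C compound exposure with 20 nM CPT in Tdp1-knockout DT40 cells stably expressing hTDP1, seeded 400/well; qHTS titration format.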
KB-V1 cytotox – kills drug-selected multidrug resistant KB-V1 cells; 400,000 compounds, 3.4% hits; AID 1347076; KB-V1 MDR cells viability, CellTiter-Glo, 72 h; Potency, µM (doses to about 46.1 µM), actives largely listed as cytotoxic; further: nearly all actives have a fitted effect of over 60% in size
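Potencies derive from concentration-effect curves fitted to normalized luminescence (CellTiter-Glo) of KB-V1 cells treated for 72 h at 37 degrees C in phenol-red-free DMEM containing 10% FBS.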
DT40 TDP1 no CPT – qHTS for Inhibitors of human tyrosyl-DNA phosphodiesterase 1 (TDP1): qHTS in cells in absence of CPT; Potency, µM (highest dose often 46.2 µM), inactives show at the highest dose activity change, negative = growth inhibition, usual class: inhibitors; DT40 Tdp1-/- hTDP1 cells, no CPT, ATP luminescence, 48 h; 420,000 compounds, 15% hits; further: nearly all actives have a fitted effect of over 55% in size
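Stably hTDP1-transfected Tdp1-null chicken DT40 cells were treated with library compounds minus camptothecin and grown for at least 48 hr at 37 °C, after which cellular ATP was quantified by luminescence.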
HT1080-NT tox – kills 2HG-producing HT-1080-NT fibrosarcoma cells; HT-1080-NT fibrosarcoma viability, CellTiter-Glo ATP luminescence, 48 h; Potency, µM (highest dose often 46.1 µM), for inactives: at the top dose activity, negative = less viability, hits mostly cytotoxic; 360,000 compounds, 1.6% hits; AID 686970;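 further: NT is the 2HG producing partner of a matched IDH1 knockdown line; 0% = DMSO-treated cells and -100% = media-only wells without cells; nearly all actives have a fitted effect of over 55% in size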
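HT-1080-NT; 750 cells/well; 5% FBS RPMI; 48 h compound, 37 degrees C; CellTiter-Glo luminescence; curve fitting and curve-class assignment.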
KB-3-1 tox – KB-3-1 parental cell cytotoxicity. KB-3-1 viability, CellTiter-Glo ATP luminescence, 72 h. Potency, µM (titrated, usually from 46.1 µM), actives largely listed as cytotoxic. 400,000 compounds, 1.4% hits. AID 1347075; further: nearly all actives have a fitted effect of over 60% in size
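72 h, 37 °C compound treatment of KB-3-1 parental cells; CellTiter-Glo added, 10 min, luminescence read. Data corrected against DMSO-only plates and normalized before curve fitting.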
* = called active by the depositor; i = inactive; ? = inconclusive; . = no result given; [ ] = another dose, or the depositor's remark. The call rests on the fitted dose curve; in most records, active means well fitted curve in the direction sought with a large enough effect; inconclusive means small, poorly fitted or top-dose-only effect, or another doubt; inactive means no such curve, though single readings can be large; an effect the other way counts as inactive or inconclusive. Unless noted, on the % scale 0 is the no-effect control and ±100 the full control effect; potency means the concentration at half of the fitted maximal effect.

SMILES	HT1080 IDH1KD tx	DT40 TDP1 CPT	KB-V1 cytotox	DT40 TDP1 no CPT	HT1080-NT tox	KB-3-1 tox
Cc1ccc(Cl)cc1NC(=O)C1C2CCC(O2)C1C(=O)O (configuration not stated)	-3.9%	-9.9%	?	2.7%	1.8%	i
Cc1cccc(CNc2ncc(-c3cccc([N+](=O)[O-])c3)n2C)c1	1.9%	?	?	16.4µM*	-4.7%	i
COc1cccc(N2CC(O)=C(c3nc4ccccc4c(=O)[nH]3)C2=N)c1	?	1.46µM*	?	1.16µM*	1.26µM*	4.61µM*
CCN(CC)S(=O)(=O)c1ccc2c(c1)N(CC(=O)N1CCN(c3cccc(C(F)(F)F)c3)CC1)C(=O)CO2	.	?	i	20.6µM*	.	i
CC1(C(=O)NCC2CC2)CCN1C(=O)C1(c2ccc(Cl)cc2)CC1 (configuration not stated)	15.9%	?	i	-21.7%	0.6%	i
COc1cccc(NC(=O)C2CCC(CNS(=O)(=O)c3ccc4c(c3)CC(C)N4C(C)=O)CC2)c1 (configuration not stated)	-20.9%	23.1µM*	i	18.4µM*	-11.1%	i
CCOC(=O)c1cc(NC(=O)C2C3C=CC(O3)C2C(=O)O)cc(C(=O)OCC)c1 (configuration not stated)	12.7%	-13.8%	i	-18.5%	13.7%	i
Cc1cc2nc(C3CCN(C(=S)NCC(C)C)CC3)[nH]c2cc1C	-20.0%	?	i	-5.4%	-6.2%	?
CC(=O)Cc1nsc(NC(=O)c2ccco2)n1	6.2%	-16.2%	i	?	3.1%	i
O=C(NCc1ccc(F)cc1)C1(S(=O)(=O)c2ccc(Cl)cc2)CC1	-14.8%	-5.5%	i	-22.4%	-4.7%	i
CCCOc1cccc(C(=O)NC(=S)Nc2ccc(N3CCN(C)CC3)cc2)c1	7.8%	?	i	?	0.5%	?
CN(C)S(=O)(=O)c1cccc(-c2nn(-c3ccccc3)cc2/C=C(/C#N)C(=O)NCc2ccco2)c1	-5.9%	18.4µM*	i	?	?	i
CCOC(=O)c1c(C)[nH]c(C)c1S(=O)(=O)N(C)CC(=O)Nc1cccc(C(F)(F)F)c1	.	?	i	-17.1%	.	i
CCc1noc(C)c1C(=O)Nc1nc(-c2ccc(NC(C)=O)cc2)cs1	8.3%	16.4µM*	?	20.6µM*	8.0%	i
CC(=O)c1ccc(Nc2nc(-c3sc(C)nc3C)cs2)cc1	2.91µM*	2.06µM*	11.6µM*	1.84µM*	?	?
Cc1ccccc1NC(=O)c1cnc2sc(N3CCCC3)nn2c1=O	.	14.2%	.	-1.2%	.	.
CCn1c(CSCc2ccc(F)cc2)nnc1SCC(=O)N1CCN(c2ccccc2)CC1	-2.5%	?	?	23.1µM*	-13.7%	i
Clc1cc(Cl)c(OCC#CI)cc1Cl	.	1.68µM*	.	1.88µM*	.	.
O=C(COc1ccccc1F)Nc1cc(S(=O)(=O)N2CCOCC2)ccc1N1CCOCC1	4.4%	-11.8%	i	-23.8%	10.2%	i
O=C(Nc1ccc(Cc2ccncc2)cc1)c1ccc(S(=O)(=O)N2CCCC2)cc1	?	13µM*	?	10.3µM*	-17.8%	i
O=c1oc(-c2ccccc2)nc2sc3c(c12)CCC3	7.7%	-9.1%	i	-3.8%	4.0%	i
CC(C)C[C@H]1CNC(=O)C(=O)N1C[C@@H]1CCCN1C[C@H](Cc1ccc(O)cc1)N1C[C@H](Cc2ccccc2)N(CC2CCCCC2)C(=O)C1=O	?	?	i	?	?	?
CN(CC(=O)Nc1ccccc1Br)C(=O)c1ccccc1OCc1ccc(F)cc1	0.7%	?	i	?	-2.4%	i
COc1cc(/C=N/Nc2ccc(C(=O)O)cc2)ccc1O	-7.3%	1.2%	i	10.0%	-0.3%	i
CC(C)N(CCNC(=O)COc1ccc2oc3c(c2c1)CCCC3)C(C)C	?	?	i	23.1µM*	-21.3%	i
SMILES	HT1080 IDH1KD tx	DT40 TDP1 CPT	KB-V1 cytotox	DT40 TDP1 no CPT	HT1080-NT tox	KB-3-1 tox
COc1ccc(C(=O)NN2C(=O)C3CCC(C)(C2=O)C3(C)C)cc1 (configuration not stated)	2.2%	-17.2%	i	-11.7%	10.0%	i
CCCCCCCCCCCCCCCCCC(=O)OCCO	.	?	.	-40.1%	.	.
O=C1CCC(=O)N1N1C(=O)C2C3c4ccccc4C(c4ccccc43)C2C1=O (configuration not stated)	8.2%	12.8%	i	-0.2%	-0.9%	i
Cc1ccc(-c2csc3ncnc(Sc4nnnn4C4CC4)c23)cc1	.	10µM*	i	11.2µM*	.	?
O=[N+]([O-])c1ccccc1/C=C/C=N/Nc1ccc(S(=O)(=O)Nc2ccc(Cl)cc2)cc1[N+](=O)[O-]	-4.8%	16.4µM*	?	18.4µM*	-7.2%	?
Cc1cc(NS(=O)(=O)c2ccc(NC(=O)/C=C/c3ccc(C)o3)cc2)nc(C)n1	2.1%	14.6µM*	i	18.4µM*	0.3%	i
Cc1ccc(C)c(NC(=O)CN(C)C(=O)c2ccccc2OCc2ccc(Cl)cc2)c1	-21.5%	23.1µM*	i	?	?	i
Cn1c2ccccc2c2n[nH]c(=S)nc21	14.3%	14.2%	6.51µM*	?	-0.1%	?
CCOC(=O)c1c(NC(=O)c2cc3nc(-c4ccccc4)cc(C(F)(F)F)n3n2)sc2c1CCC(C)C2 (configuration not stated)	.	23.1µM*	i	18.4µM*	.	i
CCN(CC)S(=O)(=O)c1ccc(N2CCCC2)c(NS(=O)(=O)c2ccc(OC)cc2)c1	-0.3%	?	4.11µM*	16.4µM*	-2.2%	i
CN(C1=NS(=O)(=O)c2ccccc21)c1ccc(OC(=O)c2ccncc2)cc1	-1.3%	-17.4%	i	2.0%	2.3%	i
COc1ccc(C(=O)N(CCc2ccccc2)Cc2ccccc2)cc1S(=O)(=O)N1CCOCC1	0.7%	23.1µM*	i	16.4µM*	-1.7%	i
Cc1ccc(NNC(=O)CCc2ccccc2)c(C)c1	25.9µM*	-6.8%	i	-2.6%	?	i
Cc1cc(C)c(/C([O-])=C(/C(=S)Nc2ccc(SC(F)F)cc2)[n+]2ccccc2)cc1C	-6.7%	?	i	-76.8%	-5.8%	i
